Here are results for 39 compounds from the supplement of paper PMC12340641.

SMILES strings stand for the structures. Counter-ions that a name gives are not always drawn.

The assay concerns HEK293FT dCK*-IKZF1. Nature of the assay: relative growth recovery (pomalidomide 10 uM = 100%, DMSO = 0%); higher = more growth rescue (IKZF1 fusion degradation). As to conditions: compound concentration: 5 uM; AraC concentration: 0.3 uM; overnight pretreatment + 4 days AraC. An outline of the steps:
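HEK293FT cells stably expressing a dCK*-IKZF1 fusion (300/well, 384-well) received 5 μM compound 2 h after seeding. After overnight at 37 °C they received a nucleoside suicide substrate at 0.3 μM plus medium for 4 days. On day 5, Hoechst 33342-stained nuclei were counted by whole-well imaging. Growth recovery was normalised per plate to a reference degrader (100%) and vehicle (0%); values are means of duplicates run on different days.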
As for `CN1CCN(CCCN2c3ccccc3Sc3ccc(C(F)(F)F)cc32)CC1`, the relative growth recovery came out at 3.05%. `COc1ncnc(NS(=O)(=O)c2ccc(N)cc2)c1OC`: the relative growth recovery worked out at 0.355%. For `Nc1ncnc2c1ncn2[C@@H]1O[C@H](COP(=O)(O)OP(=O)(O)OP(=O)(O)OP(=O)(O)OC[C@H]2O[C@@H](n3cnc4c(N)ncnc43)C(O)C2O)C(O)C1O` (some centres undefined) [P1,P4-DI(adenosine-5')tetraphosphate ammonium salt], the relative growth recovery was 1.01%. Take `C=C1/C(=C\C=C2/CCC[C@]3(C)[C@@H]([C@H](C)CCCC(C)(C)O)CC[C@@H]23)C[C@@H](O)C[C@@H]1O` [Calcitriol (Rocaltrol)]: the relative growth recovery was found to be 4.81%. Consider `C=C1C(=O)O[C@@H]2C=C(C)CCC=C(C)CC[C@@H]12` [costunolide], for which the relative growth recovery is -0.955%. For the compound `CO[C@@]12[C@@H]3NC3CN1C1=C(C(=O)C(N)=C(C)C1=O)[C@@H]2COC(N)=O` (some centres undefined), the relative growth recovery was -12.9%. Then `CO[C@H]1CC[C@H](N2C(=O)CNc3ncc(-c4ccc(C(C)(C)O)nc4)nc32)CC1`, with -7.24%; and `CN1CCC[C@@H]1CCO[C@](C)(c1ccccc1)c1ccc(Cl)cc1`, with -3.56%; and `CCOC(=O)C1=C(C)NC(C)=C(C(=O)OC)C1c1cccc([N+](=O)[O-])c1` (centres undefined), with 2.87%. In the case of `O=C(/C=C/c1ccc(O)c(O)c1)c1ccc(O)cc1O` [Butein], the relative growth recovery was -8.42%. On to `CC[C@@]1(O)C(=O)OCc2c1cc1n(c2=O)Cc2c-1nc1cc(F)c(C)c3c1c2[C@@H](N)CC3.CS(=O)(=O)O` [Exatecan Mesylate], for which the relative growth recovery is -15.4%. On to `CO[C@H]1O[C@@H]2O[C@@]3(C)CC[C@H]4[C@H](C)CC[C@@H]([C@H]1C)[C@@]24OO3` [Artemether], for which the relative growth recovery is -5.75%. Then `CN1CCC(=C2c3ccccc3Sc3ccccc32)CC1`, with -1.33%; and `CCCCCCCCCCCCCCCC[N+](C)(C)Cc1ccccc1` [Benzyldimethylhexadecylammonium chloride hydrate], with -4.92%; and `Nc1ncn([C@H]2C[C@H](O)[C@@H](CO)O2)c(=O)n1` [decitabine], with -10.8%. Regarding `Cc1ncsc1-c1ccc(CNC(=O)[C@@H]2C[C@@H](O)CN2C(=O)[C@@H](NC(=O)COCCCCOc2ccc(-c3ccc(N4C(=S)N(c5ccc(C#N)c(C(F)(F)F)c5)C(=O)C4(C)C)cc3)cc2)C(C)(C)C)cc1`, the relative growth recovery is 55.3%. Consider `NC(=S)N/N=C/c1ncccc1N` [Triapine], for which the relative growth recovery was -13%.

Regarding `FC(F)(F)c1ccccc1-c1cc(C(F)(F)F)c2[nH]c(C3=NOC4(CCCCC4)C3)nc2c1`, the relative growth recovery was -3.06%. Regarding `NC(=O)c1ccc[n+]([C@@H]2O[C@H](COP(=O)(O)OP(=O)(O)OC[C@H]3O[C@@H](n4cnc5c(N)ncnc54)[C@H](O)[C@@H]3O)[C@@H](O)[C@H]2O)c1`, the relative growth recovery was found to be 1.08%. For the compound `O=C(O)c1cc([N+](=O)[O-])ccc1NCCCc1ccccc1`, the relative growth recovery was -1.86%. With `COc1cc([C@@H]2c3cc4c(cc3[C@@H](O[C@@H]3O[C@@H]5COC(c6cccs6)O[C@H]5[C@H](O)[C@H]3O)[C@H]3COC(=O)C23)OCO4)cc(OC)c1O` (some centres undefined) [Teniposide], the relative growth recovery was -12.5%.

Turning to `COc1cc(C(=O)NS(=O)(=O)c2ccccc2C)ccc1Cc1cn(C)c2ccc(NC(=O)OC3CCCC3)cc12` [Zafirlukast], the relative growth recovery is -5.17%. Take `C=CCNc1c(O)cc2c(O)c1C[C@@H](C)C[C@H](OC)[C@H](O)[C@@H](C)/C=C(\C)[C@H](OC(N)=O)[C@@H](OC)/C=C\C=C(/C)C(=O)N2` [Retaspimycin (Hydrochloride)]: the relative growth recovery was -10.9%. Regarding `CCCCCCCCCCC(CO)CCCCCCCC` (centres undefined) [2-Octyldodecan-1-ol], the relative growth recovery was -2.31%.

With `Oc1cc(O)c2cc(O)c(-c3cc(O)c(O)c(O)c3)[o+]c2c1` [delphinidin], the relative growth recovery was -1.78%.

With `CNCCC(Oc1ccc(C(F)(F)F)cc1)c1ccccc1` (centres undefined) [Fluoxetine HCl], the relative growth recovery stood at 1.15%. Then `C=C1/C(=C/C=C2\CCC[C@]3(C)[C@@H]([C@H](C)/C=C/[C@@H](C)C(C)C)CC[C@@H]23)C[C@@H](O)C[C@@H]1O` [Doxercalciferol (Hectorol)], with 2.85%; and `O=C(O)c1cc(/N=N/c2ccc(O)c(C(=O)O)c2)ccc1O`, with 3.38%; and `CCN(CCCCCOCC(=O)N[C@H](C(=O)N1C[C@H](O)C[C@H]1C(=O)N[C@@H](C)c1ccc(-c2scnc2C)cc1)C(C)(C)C)CCOc1ccc(C(=O)c2c(-c3ccc(O)cc3)sc3cc(O)ccc23)cc1`, with 11%. Consider `CC(C)(C)c1ccc(-c2nc3cccc(N4CCN(Cc5ccc6nccnc6c5)CC4)c3[nH]2)cc1`, for which the relative growth recovery was 9.79%.

On to `COc1cc(N2CCC(N3CCN(C(=O)CNc4cccc5c4C(=O)N(C4CCC(=O)NC4=O)C5=O)CC3)CC2)ccc1Nc1ncc(Cl)c(Nc2ccccc2P(C)(C)=O)n1` (centres undefined), for which the relative growth recovery is -0.385%. As for `N#CC(c1ccccc1)(c1ccccc1)c1ccccc1Cl`, the relative growth recovery is -0.3%. In the case of `COc1cc([C@@H]2c3cc4c(cc3[C@@H](O[C@@H]3O[C@@H]5CO[C@@H](C)O[C@H]5[C@H](O)[C@H]3O)[C@H]3COC(=O)[C@H]23)OCO4)cc(OC)c1OP(=O)(O)O` [Etoposide phosphate], the relative growth recovery was -13%. Consider `CCn1c(=O)[nH]c2cc(Cl)c(Cl)cc21`, for which the relative growth recovery was -1.89%. Then `CC(C)COCC(CN(Cc1ccccc1)c1ccccc1)N1CCCC1` (centres undefined) [bepridil], with -1.14%; and `COC(=O)Nc1ccc(-c2nc(N3CCOCC3)c3cnn(C4CCN(Cc5cccnc5)CC4)c3n2)cc1`, with -12.9%.

On to `Cc1cc(N2CCCCC2)nc2ccccc12`, for which the relative growth recovery is -1.01%.

As for `OCCN=CCNc1ccc(NCCNCCO)c2c(O)c3c(O)ccc(O)c3c(O)c12` [Mitoxantrone HCl], the relative growth recovery is -13.6%. `FC(F)(F)c1cc(NC(=S)Nc2ccc(Br)cc2-c2nnn[nH]2)cc(C(F)(F)F)c1`: the relative growth recovery is -1.23%.
